Data on 26 compounds can be found in PubChem BioAssay (NCATS).

Structures are written as SMILES. A number with no mark means an inactive call. The call rests on the fitted dose curve; in most records, active means well fitted inhibition curve with a large enough effect; inconclusive means small, poorly fitted or top-dose-only effect; inactive means no such curve, though single readings can be large or run the other way.

This assay is described as follows: qHTS assay for measurement of the activity of small molecule inhibitors on Zika virus induced Caspase-3 activity in human astrocytoma cells (AID 1224859).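 Further: plate controls were ZIKV-infected untreated cells for no effect and uninfected cells for full effect.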 The conditions noted are these: SNB-19 ZIKV-induced caspase-3/7, luminescence, 6 h; series mostly up to 45.7 µM; activity change, negative = inhibition: at the top concentration. The procedure, abridged: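 A cell-based luminescent caspase-3/7 assay used SNB-19 cells infected with ZIKV (2 FFU/cell) for 6 h following 1 h compound pretreatment.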
(In general: In qHTS, concentration-response curves come from the screen itself.)
With `CC(N)Cc1c[nH]c2ccc(O)cc12` (stereo unspecified), the “activity change, negative = inhibition” value is 1.91%.

Turning to `NCCc1c[nH]c2ccc(C(N)=O)cc12`, the “activity change, negative = inhibition” value was -3.43%.

For the compound `NC(=O)c1cc(N2CC2)c([N+](=O)[O-])cc1[N+](=O)[O-]`, the “activity change, negative = inhibition” value was -4.54%.

Turning to `C=CCN1CC[C@]23c4c5ccc(O)c4O[C@@H]2/C(=N/N=C2\CC[C@@]4(O)C6Cc7ccc(O)c8c7[C@@]4(CCN6CC=C)[C@@H]2O8)CC[C@@]3(O)C1C5`, the “activity change, negative = inhibition” value was 0.287%.

In the case of `COc1ccc2c(c1)/C(=C/c1cnc[nH]1)C(=O)N2`, the “activity change, negative = inhibition” value is -2.31%.

Turning to `N[C@@H](CCl)C(=O)O`, the “activity change, negative = inhibition” value was 2.55%.

For `CCCCCCC(C)(C)c1ccc([C@@H]2C[C@H](O)CC[C@H]2CCCO)c(O)c1`, the “activity change, negative = inhibition” value was 20.8%.

As to `Oc1ccc2c3c1O[C@H]1c4[nH]c5ccccc5c4C[C@@]4(O)C(C2)N(CC2CC2)CCC314` (stereo partly specified), the “activity change, negative = inhibition” value was 2.16%.

For the compound `C[N+](C)(C)CC#CCOC(=O)Nc1cccc(Cl)c1`, the “activity change, negative = inhibition” value was -5.19%.

Consider `CC(C)[C@@]1(NC(=O)[C@@H]2C[C@@H]3c4cccc5[nH]cc(c45)C[C@H]3N(C)C2)O[C@@]2(O)[C@@H]3CCCN3C(=O)[C@H](Cc3ccccc3)N2C1=O`, for which the “activity change, negative = inhibition” value is -5.24%.

Take `COc1cc(CC(C)N)c(OC)cc1I` (stereo unspecified): the “activity change, negative = inhibition” value is -9.81%.

On to `CCN1C[C@@]2(COC)C3[C@@H](OC)C4[C@@H]1C3([C@@H]1C[C@]3(O)[C@H](OC(=O)c5ccccc5)[C@@H]1[C@]4(OC(C)=O)[C@@H](O)[C@@H]3OC)[C@H](OC)C[C@H]2O`, for which the “activity change, negative = inhibition” value was -6.74%.

For the compound `CC(N)[C@H](O)c1ccc(O)c(O)c1` (stereo partly specified), the “activity change, negative = inhibition” value was 0.316%.

For the compound `COc1ccc2c(c1)C13CCCCC1C(C2)N(C)CC3` (stereo unspecified), the “activity change, negative = inhibition” value is -2.72%.

In the case of `C[Se]C[C@H](N)C(=O)O`, the “activity change, negative = inhibition” value is 3.13%.

As for `CN(C(=O)Cc1ccc(Cl)c(Cl)c1)C(CN1CCCC1)c1cccc(OCC(=O)O)c1` (stereo unspecified), the “activity change, negative = inhibition” value is -5.7%.

For `CC(C)(C)c1cc(C=C(C#N)C#N)cc(C(C)(C)C)c1O`, the “activity change, negative = inhibition” value is -4.86%.

Consider `NC(Cc1ccc(N(CCCl)CCCl)cc1)C(=O)O` (stereo unspecified), for which the “activity change, negative = inhibition” value is -4.42%.

For the compound `C=CCN(C1=NCCN1)c1c(Cl)cccc1Cl`, the “activity change, negative = inhibition” value is 8.95%.

Regarding `CC(=O)c1c(O)c(C)c(O)c(Cc2c(O)c3c(c(C(=O)/C=C/c4ccccc4)c2O)OC(C)(C)C=C3)c1O`, the “activity change, negative = inhibition” value was -4.62%.

With `Cc1cc([C@@H]2CCCN2C)on1`, the “activity change, negative = inhibition” value was -0.686%.

For `CC(Cc1ccc(OCC(=O)O)cc1)NCC(O)c1cccc(Cl)c1` (stereo unspecified), the “activity change, negative = inhibition” value was 1.23%.

On to `Clc1cc(I)cc(Cl)c1NC1=NCCN1`, for which the “activity change, negative = inhibition” value is -2.7%.

Take `c1ccc2cc(CC3=NCCN3)ccc2c1`: the “activity change, negative = inhibition” value was -14.4%.

With `C[CH2][Hg][S]c1ccccc1C(=O)O`, the “activity change, negative = inhibition” value was 1.4%.

In the case of `COc1ccc2c(c1)[C@@]13CCCC[C@H]1[C@@H](C2)NCC3`, the “activity change, negative = inhibition” value was -7.96%.
